Reference: PubChem BioAssay (NCI)
The panel holds about 83,000 compounds, 20% with a hit somewhere; the sample as a whole holds those more often.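 Note: values are percent growth. 100 is the growth of untreated cells, values between 100 and 0 indicate rising inhibition; between -100 and 0 indicates cell death.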 Unmarked numbers belong to inactive results. The source made the active and inactive calls. How the source made its calls: active means growth percent below 10; inactive means the rest.

Columns and labels:
Experiment in all cases: NCI-60 one-dose screen, 48 h (100 = growth as untreated, 0 = no growth, -100 = all killed)
Details in all cases: 10 µM unless noted
NCI-H23 lung = test system: NCI-H23 lung
NCI-H226 lung = test system: NCI-H226 lung
NCI-H322M lung = test system: NCI-H322M lung
NCI-H460 lung = test system: NCI-H460 lung
HOP-92 NSCLC = test system: HOP-92 NSCLC
NCI-H522 lung = test system: NCI-H522 lung
A549/ATCC NSCLC = test system: A549/ATCC NSCLC
786-0 renal = test system: 786-0 renal
COLO 205 colon = test system: COLO 205 colon
DU-145 prostate = test system: DU-145 prostate
K-562 leukemia = test system: K-562 leukemia
MALME-3M melanoma = test system: MALME-3M melanoma
MDA-MB-231 breast = test system: MDA-MB-231 breast
RXF 393 renal = test system: RXF 393 renal
SF-268 CNS = test system: SF-268 CNS
SF-295 CNS = test system: SF-295 CNS
SF-539 CNS = test system: SF-539 CNS
UACC-257 melanoma = test system: UACC-257 melanoma
M14 melanoma = test system: M14 melanoma
HOP-62 NSCLC = test system: HOP-62 NSCLC

Row | Compound | growth (NCI-H23 lung) [%] | growth (NCI-H226 lung) [%] | growth (NCI-H322M lung) [%] | growth (NCI-H460 lung) [%] | growth (HOP-92 NSCLC) [%] | growth (NCI-H522 lung) [%] | growth (A549/ATCC NSCLC) [%] | growth (786-0 renal) [%] | growth (COLO 205 colon) [%] | growth (DU-145 prostate) [%] | growth (K-562 leukemia) [%] | growth (MALME-3M melanoma) [%] | growth (MDA-MB-231 breast) [%] | growth (RXF 393 renal) | growth (SF-268 CNS) [%] | growth (SF-295 CNS) [%] | growth (SF-539 CNS) [%] | growth (UACC-257 melanoma) | growth (M14 melanoma) [%] | growth (HOP-62 NSCLC) [%]
1 | OC(COc1ccccc1Cl)CN1CCN(c2ccc(Cl)cc2)CC1 (stereo not given) | 107 | 94.5 | 101 | 104 | 85.8 | 92.6 | 112 | 106 | 116 | 110 | 115 | 110 | 103 | 94.3% | 104 | 97.9 | 90.6 | 109% | 105 | –
2 | O=C(/C=C/c1ccccc1)Oc1ccc(/C=C/c2cc(OC(=O)/C=C/c3ccccc3)cc(OC(=O)/C=C/c3ccccc3)c2)cc1 | 102 | 91.4 | 90.6 | 100 | – | 77 | 83.9 | 102 | 97.4 | 104 | 94.8 | 91.2 | 104 | 114% | 99.5 | 101 | 91.8 | 81.7% | 100 | –
3 | COc1cc(/C=C/C(=O)c2c(C)n([O-])c3cc(C)c(C)cc3[n+]2=O)cc(OC)c1OC | 72.7 | 82.8 | 67.6 | – | 41.5 | 33.6 | – | 23.1 | 70.1 | 50.5 | 21.7 | 86 | 67.8 | 54.2% | 79.9 | 71.7 | 80.2 | 100% | 48.7 | –
4 | CCOC(=O)C(C)(CSSCC(C)(NC(=O)c1ccc2ccccc2c1)C(=O)OCC)NC(=O)c1ccc2ccccc2c1 (stereo not given) | 98.3 | 97.9 | 96.7 | – | 105 | 92.9 | – | – | 121 | 117 | 91.1 | 115 | 114 | – | 102 | 96.2 | 114 | -17.8% (active) | 114 | 105
5 | CCc1c(C)c2cc3nc(NCc4ccccc4)oc3c(C)c2oc1=O | 69.7 | 88.1 | 70.2 | 60.3 | 78.1 | 45.5 | 78.6 | 44.4 | 114 | 82.9 | 89.5 | 51.9 | 62.1 | 53.9% | 65.9 | 79.6 | 33.5 | 87.6% | 88.3 | –
6 | O=C(CSc1nnc(-c2cc3c([nH]c4ccccc43)c(-c3cccc(O)c3)n2)n1-c1ccccc1)c1ccccc1 | 80.2 | 93.4 | 89.7 | 65.3 | 67.6 | 23 | 69.9 | 18.8 | 105 | 47.8 | 21.8 | 55.4 | 78 | -11.4% (active) | 63.1 | 16.8 | 33.1 | 93.3% | 30 | –
7 | CCN(CC)CCC(C(=O)O)(c1ccccc1)c1ccccc1 | 95.3 | 106 | 103 | 105 | 101 | 89.7 | 110 | 96.4 | 101 | 107 | 102 | 89.7 | 99.4 | 118% | 93.9 | 97 | 93.9 | 113% | – | –
8 | O=C(O)c1cc2ccccc2cc1Nc1ccccc1 | 84.6 | 93.8 | 108 | 91.8 | 91.3 | 80.6 | 87.6 | 101 | 122 | 113 | 98.3 | 111 | 96.2 | 77.7% | 99.7 | 104 | 74.2 | 4.2% (active) | 96.7 | –
